Results published in PubChem BioAssay (NCATS).
Several values for one entry are separate records, joined by “and”; a condition that tells them apart may be missing. Identical values can stand only once. Inconclusive results are not listed. Where a call stands in place of a potency, no number is given. Unmarked numbers belong to inactive results. Activity calls are given as the source filed them. Calls come from the whole dose curve; as a rule, active = well fitted curve in the direction sought with a large enough effect; inconclusive = small, poorly fitted or top-dose-only effect, or another doubt; inactive = no such curve, though single readings can be large; an effect the other way counts as inactive or inconclusive.

Columns and labels:
[1] = biological target: Cytochrome P450 3A7 (Homo sapiens) (UniProt P24462); assay: Cytochrome P450 family 3 subfamily A member 7 (CYP3A7) small molecule antagonists: luciferase biochemical qHTS assay (AID 1963596); note: nearly all actives have a fitted effect of over 40% in size
Procedure, shortened: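 Luminescence read-out (relative luminescence units) after 20 min with detection reagent, which stops the reaction. Enzyme, proluciferin substrate and compound preincubated 10 min, RT; NADPH regeneration system then started 1 h reaction. Ketoconazole as positive control.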

[2] = Viability qHTS for spleen associated tyrosine kinase inhibitor (SYKi) naive MV4-11 cells (AID 1963823); note: nearly all actives have a fitted effect of over 40% in size
Procedure, shortened: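 Compounds were dispensed acoustically onto plates, MV4-11 cells (SYKi-naive) added at 500 per well, and plates incubated 72 hr at 37 C. CellTiter-Glo was added and luminescence measured after 10 min.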

[3] = Viability qHTS for spleen associated tyrosine kinase inhibitor (SYKi) drug resistant MV4-11 cells (AID 1963824); note: nearly all actives have a fitted effect of over 35% in size
Procedure, shortened: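 SYK inhibitor-resistant MV4-11 AML cells, 500 per well, added to predispensed compounds and incubated 72 hr at 37 C, 5% CO2. Viability measured by CellTiter-Glo luminescence after 10 min at room temperature.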

[4] = Quantitative highthroughput screen to assess conditional lethalithy of NOMO1 cells grown in RPMI1640 with untreated serum (RPMI+s) (AID 1963876); note: nearly all actives have a fitted effect of over 35% in size
Procedure, shortened: (§1)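 Each medium arm—HPLM with 10% dialyzed FBS, or RPMI1640 with 5 mM glucose and 10% untreated or dialyzed FBS—was screened against an 11-point, 3-fold compound titration for 48 h at 37 °C, with CellTiter-Glo luminescence as endpoint.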

[5] = Quantitative highthroughput screen to assess conditional lethalithy of NOMO1 cells grown in RPMI1640 with dialyzed fetal bovine serum (RPMI+ds) (AID 1963877); note: nearly all actives have a fitted effect of over 30% in size; for Viability: series mostly up to about 46 µM
Procedure, shortened: as §1

[6] = Quantitative highthroughput screen to assess conditional lethalithy of NOMO1 cells grown in Human Plasma-Like Medium with dialyzed fetal bovine serum (HPLM+ds) (AID 1963878); note: nearly all actives have a fitted effect of over 35% in size
Procedure, shortened: as §1

[7] = Quantitative highthroughput screen to assess conditional lethalithy of P12 Ichikawa cells grown in RPMI1640 with dialyzed fetal bovine serum (RPMI+ds) (AID 1963880); conditions: Potency: P12-Ichikawa viability; note: nearly all actives have a fitted effect of over 35% in size
Procedure, shortened: as §1

[8] = Quantitative highthroughput screen to assess conditional lethalithy of P12 Ichikawa cells grown in RPMI1640 with untreated serum (RPMI+s) (AID 1963881); conditions: Potency: viability; note: nearly all actives have a fitted effect of over 35% in size; for Viability: series mostly up to about 46 µM
Procedure, shortened: as §1

[9] = Quantitative highthroughput screen to assess conditional lethalithy of SEM cells grown in Human Plasma-Like Medium with dialyzed fetal bovine serum (HPLM+ds) (AID 1963882); note: nearly all actives have a fitted effect of over 35% in size; for Viability: series mostly up to about 46 µM
Procedure, shortened: as §1

[10] = Quantitative highthroughput screen to assess conditional lethalithy of SEM cells grown in RPMI1640 with unreated serum (RPMI+s) (AID 1963883); note: nearly all actives have a fitted effect of over 35% in size
Procedure, shortened: as §1

[11] = Quantitative highthroughput screen to assess conditional lethalithy of SEM cells grown in RPMI1640 with dialyzed fetal bovine serum (RPMI+ds) (AID 1963884); note: nearly all actives have a fitted effect of over 35% in size; for Viability: series mostly up to about 46 µM
Procedure, shortened: as §1

[12] = Cellular viability qHTS for adrenocortical cancer (ACC) cell line SW-13 (AID 1963989); conditions: SW-13 ACC cells viability, CellTiter-Glo, 48 h; activity (max response): stronger effect = lower value; note: nearly all actives have a fitted effect of over 65% in size;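 for activity (max response): cells grown in serum-free medium with ITS supplement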
Procedure, shortened: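 Here, serum-free SW-13 cultures were dosed up to 46 uM. Following 48 h, ATP-dependent luminescence (CellTiter-Glo) reported viable cells, and logistic modeling produced IC50 values.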

[13] = Quantitative highthroughput screen to assess conditional lethalithy of P12 Ichikawa cells grown in Human Plasma-Like Medium with dialyzed fetal bovine serum (HPLM+ds) (AID 1963879); conditions: Potency: viability; note: nearly all actives have a fitted effect of over 35% in size; for Viability: series mostly up to about 46 µM
Procedure, shortened: as §1

[14] = Cellular viability qHTS for adrenocortical cancer (ACC) cell line NCI-H295R (AID 1963990); note: nearly all actives have a fitted effect of over 60% in size
Procedure, shortened: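 Viability of NCI-H295R after 48 h of treatment (final up to 46 uM) measured through cellular ATP luminescence.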
Potency is the fitted concentration of half-maximal effect.

Chain of Cytochrome P450 3A7 (Homo sapiens) (P24462 whole entry, looked up): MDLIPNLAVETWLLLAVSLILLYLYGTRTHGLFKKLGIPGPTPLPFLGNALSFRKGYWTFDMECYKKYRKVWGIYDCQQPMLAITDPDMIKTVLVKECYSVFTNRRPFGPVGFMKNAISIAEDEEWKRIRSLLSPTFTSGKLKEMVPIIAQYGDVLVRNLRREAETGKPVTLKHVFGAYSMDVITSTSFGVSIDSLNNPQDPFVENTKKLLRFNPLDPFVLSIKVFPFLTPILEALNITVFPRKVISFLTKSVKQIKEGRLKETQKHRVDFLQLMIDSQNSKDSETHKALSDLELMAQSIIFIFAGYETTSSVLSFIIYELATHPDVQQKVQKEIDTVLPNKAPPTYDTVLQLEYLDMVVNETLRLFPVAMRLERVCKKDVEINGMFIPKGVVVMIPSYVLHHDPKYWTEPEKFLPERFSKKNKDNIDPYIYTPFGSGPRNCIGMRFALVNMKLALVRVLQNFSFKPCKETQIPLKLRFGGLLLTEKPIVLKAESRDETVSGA

SMILES	Potency [1]	Potency [2]	Potency [3]	Potency [4]	Potency [5]	Potency [6]	Potency [7]	Potency [8]	Potency [9]	Potency [10]	Potency [11]	activity (max response) [12]	Potency [13]	Potency [14]	Potency [12]
O=C(O)c1cc(=O)c2c(OCC(O)COc3cccc4oc(C(=O)O)cc(=O)c34)cccc2o1	inactive	inactive	inactive	inactive	inactive	inactive	inactive	inactive	inactive	inactive	inactive	10.3% and -0.0262%	–	–	–
Cc1cc(=O)oc2cc(O)ccc12	inactive	inactive	inactive	inactive	inactive	inactive	inactive	inactive	inactive	inactive	inactive	-3.93% and 10.3%	inactive	inactive	–
COc1ncnc(NS(=O)(=O)c2ccc(N)cc2)c1OC	inactive	inactive	inactive	4.69 µM (active)	7.43 µM (active)	2.35 µM (active)	1.18 µM (active)	–	1.87 µM (active)	0.935 µM (active)	–	-3.79% and 4.29%	1.18 µM (active)	inactive	–
COc1ccc2c(OCc3nnc4ccc(-c5ccccc5)nn34)ccnc2c1	inactive	inactive	inactive	inactive	inactive	inactive	inactive	inactive	–	11.8 µM (active)	18.7 µM (active)	-4.03%	–	–	–
CC(C)CC(=O)Nc1n[nH]c2c1CN(C(=O)C1CCN(C)CC1)C2(C)C	inactive	206 nM (active) and 417 nM (active)	259 nM (active) and 468 nM (active)	3.72 µM (active)	5.9 µM (active)	6.62 µM (active)	4.69 µM (active)	4.18 µM (active)	2.64 µM (active)	1.05 µM (active)	4.69 µM (active)	–	–	–	3.98 µM (active)
C1Cc2[nH]nc(-c3nn[nH]n3)c2C1	inactive	inactive	inactive	inactive	inactive	inactive	inactive	inactive	inactive	inactive	inactive	1.5%	inactive	inactive	–
Clc1ccc(C2(c3ccc(-c4cn[nH]c4)cc3)CCNCC2)cc1	12.6 µM (active)	2.31 µM (active) and 2.63 µM (active)	5.17 µM (active) and 7.42 µM (active)	14.8 µM (active)	4.18 µM (active)	3.32 µM (active)	–	–	–	9.35 µM (active)	–	–	5.26 µM (active)	15.8 µM (active)	–
O=c1oc2c(O)c(O)cc3c(=O)oc4c(O)c(O)cc1c4c23	inactive	inactive	inactive	inactive	inactive	inactive	inactive	inactive	inactive	inactive	inactive	9.27% and 2.22%	inactive	inactive	–
C[C@@H](c1ncncc1F)[C@](O)(Cn1cncn1)c1ccc(F)cc1F	inactive	inactive	inactive	inactive	inactive	inactive	inactive	–	inactive	–	–	-12.4%	inactive	–	–
CCC1(C)CC(=O)NC1=O (configuration not stated)	inactive	inactive	inactive	inactive	inactive	inactive	inactive	inactive	inactive	inactive	inactive	–	inactive	inactive	–
COc1cc2ncnc(Nc3cc(Br)c(O)c(Br)c3)c2cc1OC	inactive	11.8 µM (active) and 11.6 µM (active)	13.2 µM (active) and 9.2 µM (active)	inactive	inactive	inactive	inactive	inactive	inactive	inactive	–	–	inactive	inactive	–
CC(C)(Sc1cc(C(C)(C)C)c(O)c(C(C)(C)C)c1)Sc1cc(C(C)(C)C)c(O)c(C(C)(C)C)c1	inactive	inactive	inactive	inactive	inactive	inactive	inactive	inactive	inactive	inactive	–	7.94% and -9.47%	inactive	inactive	–
COC(=O)c1ccc2c(C(=Nc3ccc(N(C)C(=O)CN4CCN(C)CC4)cc3)c3ccccc3)c(O)[nH]c2c1	inactive	32.6 nM (active) and 37.2 nM (active)	58 nM (active) and 66.1 nM (active)	inactive	inactive	inactive	inactive	inactive	–	–	–	–	inactive	10 µM (active)	7.08 µM (active)
